FH mod = Identification of activators of human fumarate hydratase by quantitative high-throughput screening | 54,000 tested, 0.22% active | FH coupled MDH/diaphorase resazurin fluorescence, 15 min | AID 1347055, 2019 | Potency, µM (highest dose often 79.9 µM), actives largely listed as inhibitors | Fumarate hydratase, mitochondrial (Homo sapiens), P07954; also: the screen sought activators but most active calls are inhibition curves; nearly all actives have a fitted effect of over 45% in size
Target sequence (P07954 whole entry, looked up): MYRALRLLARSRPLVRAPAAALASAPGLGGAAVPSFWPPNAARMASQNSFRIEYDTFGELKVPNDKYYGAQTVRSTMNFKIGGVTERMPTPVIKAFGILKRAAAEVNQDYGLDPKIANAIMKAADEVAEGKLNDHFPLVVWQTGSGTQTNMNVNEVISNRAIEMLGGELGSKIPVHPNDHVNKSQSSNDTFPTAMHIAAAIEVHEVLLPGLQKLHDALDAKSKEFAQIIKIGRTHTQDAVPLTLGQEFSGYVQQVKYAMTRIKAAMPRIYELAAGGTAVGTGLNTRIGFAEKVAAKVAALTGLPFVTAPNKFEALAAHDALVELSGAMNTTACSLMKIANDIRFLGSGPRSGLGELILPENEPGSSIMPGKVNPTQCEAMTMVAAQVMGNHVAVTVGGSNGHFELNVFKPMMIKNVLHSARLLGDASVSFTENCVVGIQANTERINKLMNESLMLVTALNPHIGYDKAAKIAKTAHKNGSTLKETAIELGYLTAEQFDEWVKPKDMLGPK
OvCa metastasis = inhibitors of ovarian cancer cell adhesion and invasion in omental model; SKOV3ip1-GFP adhesion/invasion on 3D omental model, fluorescence; Potency, µM (highest dose often 45.8 µM), hits mostly inhibitors; 46,000 tested, 0.1% active; also: nearly all actives have a fitted effect of over 65% in size
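A 3D layer of primary human omental fibroblasts, mesothelial cells, fibronectin and collagen I, grown 48 hr, received SKOV3ip1-GFP cells in serum-free medium plus compounds at 0.36-46 umol/L. After 2 hr RT and 16 hr 37 C, fixed adherent GFP cells were counted; normalized to DMSO and tomatine.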
NTMT1 inhibitor = blocks human N-terminal methyltransferase 1 activity. Q9BV86. NTMT1 MTase-Glo SAH luminescence, purified enzyme. Potency, µM (titrated, usually from 114 µM), most hits filed as inhibitors. 59,000 tested, 2.5% active. AID 1645870; also: nearly all actives have a fitted effect of over 65% in size
Target sequence (Q9BV86 whole entry, looked up): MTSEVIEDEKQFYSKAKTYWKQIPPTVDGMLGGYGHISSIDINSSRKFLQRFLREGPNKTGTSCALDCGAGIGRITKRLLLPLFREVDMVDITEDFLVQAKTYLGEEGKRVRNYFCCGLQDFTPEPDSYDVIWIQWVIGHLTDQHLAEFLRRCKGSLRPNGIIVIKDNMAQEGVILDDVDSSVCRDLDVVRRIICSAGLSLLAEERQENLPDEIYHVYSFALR
DRV1 agonist = GPR32 (DRV1) agonism, beta-arrestin recruitment. CHO-K1 GPR32 beta-arrestin PathHunter luminescence, 90 min; zero percent set by DMSO-only wells. 48,000 tested, 2.5% active. O75388. activation, % at 76.9 µM;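 active = activation of at least 60% and not above a set upper limit, about 1 call in 100 departs from these limits; inconclusive = activation of 40% to 60%, or above that upper limit; inactive = activation under 40%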
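Step 1: seed CHO-K1 GPR32 beta-arrestin cells, 2,500/well, overnight at 37 °C. Step 2: add compounds, 90 min at 37 °C. Step 3: detection reagent, 1 h ambient, then luminescence.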
Sfp qHTS opt = Sfp PPTase inhibition, chemistry optimization. shares compounds with NTMT1 inhibitor. purified Sfp PPTase enzyme activity, qHTS. Potency, µM (titrated, usually from 114 µM), most hits filed as inhibitors. 230 tested, 78% active
Bsub HM489 growth = Sfp PPTase inhibitors: growth inhibition of B. subtilis HM489; B. subtilis HM489 (acpS-) growth, BacTiter-Glo, 5 h; shares compounds with NTMT1 inhibitor; 220 tested, 50% active; Potency, µM (highest dose often 114 µM), actives largely listed as inhibitors
Sfp gel opt = inhibits B. subtilis Sfp PPTase in gel assay; shares compounds with NTMT1 inhibitor; Potency, µM (series often up to 250 µM), usual class: inhibitors; AID 540355; purified Sfp PPTase, gel-based product detection; 220 tested, 54% active
Sfp gel = confirmation of Bacillus subtilis Sfp PPTase inhibitors. shares compounds with NTMT1 inhibitor. purified Sfp PPTase, gel-based product detection. Potency, µM (series often up to 250 µM), usual class: inhibitors. 45 tested, 90% active
Sfp inh SAR2 = inhibits B. subtilis Sfp PPTase in second SAR round. purified Sfp enzyme, PPTase activity, qHTS. 230 tested, 87% active. shares compounds with NTMT1 inhibitor. Potency, µM (titrated, usually from 57.1 µM), most hits filed as inhibitors
hGST A1-1 inh = counter-screen for Sfp PPTase inhibitors: hGST A1-1 inhibition | AID 602391 | hGST A1-1 enzyme activity counter-screen, qHTS | Potency, µM (doses to about 114 µM), usual class: inhibitors | 55 tested, under 10 active | shares compounds with NTMT1 inhibitor
HSD17B4 counter = counter-screen for HPGD inhibitors: human HSD17B4 inhibition | shares compounds with NTMT1 inhibitor | purified HSD17B4, estradiol/NAD+, NADH fluorescence | Potency, µM (doses to about 57.1 µM), actives largely listed as inhibitors | 230 tested, 10% active | AID 743187
ALDH1A1 inh = inhibits human ALDH1A1, off-target for HPGD inhibitors. shares compounds with NTMT1 inhibitor. recombinant ALDH1A1, NADH fluorescence, propionaldehyde/NAD+. Potency, µM (highest dose often 57.1 µM), actives largely listed as inhibitors. 230 tested, 93% active. AID 743195
NNMT counter = counter-screen for NTMT1 inhibitors: human NNMT inhibition; AID 1645878; NNMT MTase-Glo luminescence, SAH detection; 120 tested, 10% active; Potency, µM (titrated, usually from 57.1 µM), usual class: inhibitors; shares compounds with NTMT1 inhibitor
Numbers stand for hits; ! = a repeat was not active. The list is not random: actives were taken first. Their share in the collection is about 3.8%. Unless noted, calls follow the shape of the dose curve; as a rule, active = well fitted curve in the direction sought with a large enough effect; inconclusive = small, poorly fitted or top-dose-only effect, or another doubt; inactive = no such curve, though single readings can be large; an effect the other way counts as inactive or inconclusive.

`OCc1ccnc(NC(=S)N2CCN(c3cccc(C(F)(F)F)c3)CC2)c1` gave NTMT1 inhibitor inactive, Sfp qHTS opt 59µM, Bsub HM489 growth 53µM, Sfp gel opt inactive, Sfp inh SAR2 32µM, HSD17B4 counter inactive and ALDH1A1 inh 24µM.
For Cc1cc(C)nc(NC(=S)N2CCN(c3ncccc3C#N)CC2)c1 the results were NTMT1 inhibitor inconclusive, Sfp qHTS opt 0.576µM, Bsub HM489 growth inconclusive, Sfp gel opt inconclusive, Sfp inh SAR2 1.24µM, hGST A1-1 inh inconclusive, HSD17B4 counter inactive and ALDH1A1 inh 21.5µM.
Cc1cnc(Nc2ccc(F)cc2Cl)nc1-c1c[nH]c(C(=O)NC(CO)c2cccc(Cl)c2)c1 (stereo not drawn) was read as FH mod inactive, NTMT1 inhibitor inactive and NNMT counter inactive.
CCS(=O)(=O)c1ncc(Cl)c(C(=O)NCc2ccc(OC)cc2)n1 was read as FH mod inactive, OvCa metastasis inconclusive, NTMT1 inhibitor inactive and DRV1 agonist inactive.
Screening Cc1ccc(NC(=O)N2CCN(c3ccc(Cl)c(Cl)c3)CC2)cc1 returned FH mod inactive, OvCa metastasis inactive, NTMT1 inhibitor inactive and DRV1 agonist inactive.
Cc1nc(SCC(=O)Nc2nsc(-c3ccc(C(C)(C)C)cc3)n2)c2c3c(sc2n1)CCCC3 was read as FH mod inactive, OvCa metastasis inactive, NTMT1 inhibitor inactive and DRV1 agonist inactive.
Screening Cc1cc(C)nc(NC(=S)N2CCN(c3cncs3)CC2)c1 returned NTMT1 inhibitor inconclusive, Sfp qHTS opt 7.44µM, Bsub HM489 growth inactive, Sfp gel opt 15.8µM, Sfp inh SAR2 4.57µM, HSD17B4 counter inactive and ALDH1A1 inh 24.1µM.
For CCCCCCCCCCCCCCCC(=O)O the results were FH mod inactive, NTMT1 inhibitor inactive and DRV1 agonist inactive.
For Cc1cc(C)nc(NC(=S)N2CCN(c3cnc4nccn4c3)CC2)c1 the results were NTMT1 inhibitor inconclusive, Sfp qHTS opt 18.7µM, Bsub HM489 growth inconclusive, Sfp gel opt inactive, Sfp inh SAR2 18.2µM, HSD17B4 counter inconclusive and ALDH1A1 inh inactive.
For CCC(C)C(=O)OC1CC(C)C=C2C=CC(C)C(CCC(O)CC(O)CC(=O)O)C21 (stereo not drawn) the results were FH mod inactive and NTMT1 inhibitor inactive.
Screening FC(F)(F)c1cccc(N2CCN(C(=S)Nc3ncnc4ccccc34)CC2)c1 returned NTMT1 inhibitor inconclusive, Sfp qHTS opt inconclusive, Bsub HM489 growth 5.9µM, Sfp gel opt inconclusive, Sfp inh SAR2 9.1µM, HSD17B4 counter inconclusive and ALDH1A1 inh 6.8µM.
For CCOc1cccc(C(=O)Nc2ccc3oc(-c4ccncc4)nc3c2)c1 the results were FH mod inactive, OvCa metastasis inactive, NTMT1 inhibitor inactive and DRV1 agonist inconclusive.
Screening COc1ccc(-n2cnc3cc(C(=O)N4CCCCC4)ccc32)cc1 returned NTMT1 inhibitor inconclusive, HSD17B4 counter inactive and ALDH1A1 inh 1.4µM.
COc1ccc(NS(=O)(=O)c2ccc3c(c2)NC(=O)CCS3)c(OC)c1 was read as FH mod inactive, OvCa metastasis inactive, NTMT1 inhibitor inconclusive and DRV1 agonist inactive.
CC(=O)c1ccc(NC(=O)CN(C)S(=O)(=O)c2cc3c(cc2C)NC(=O)CO3)cc1 was read as FH mod inactive, OvCa metastasis inactive, NTMT1 inhibitor inactive and DRV1 agonist inactive.
For Cc1cc(C)nc(NC(=S)N2CCN(c3ccc4cn(C)nc4c3)CC2)c1 the results were NTMT1 inhibitor inconclusive, Sfp qHTS opt 13µM, Bsub HM489 growth inactive, Sfp gel opt inactive, Sfp inh SAR2 11µM, HSD17B4 counter inconclusive and ALDH1A1 inh 22µM.
N#Cc1cnc2cnc(NCc3cccnc3)cc2c1Nc1ccc(F)c(Cl)c1 was read as FH mod inactive and NTMT1 inhibitor inconclusive.
`CCC1CN(C(=O)Nc2cc(OC)cc(OC)c2)c2ccccc2S1` (stereo not drawn) gave FH mod inactive, OvCa metastasis inactive, NTMT1 inhibitor inactive and DRV1 agonist inactive.
`COc1ccc(-c2cc(C(F)(F)F)nc(SCC(=O)NCCc3ccccc3)n2)cc1` gave FH mod inactive, OvCa metastasis inactive, NTMT1 inhibitor inactive and DRV1 agonist inactive.
`COc1cc(Nc2c(C#N)cnc3cc(OCCCN4CCN(C)CC4)c(OC)cc23)c(Cl)cc1Cl` gave FH mod inactive, OvCa metastasis inactive, NTMT1 inhibitor 7.94µM, DRV1 agonist inactive and NNMT counter 20µM.
Screening CCOc1cc2ncc(C#N)c(Nc3ccc(F)c(Cl)c3)c2cc1NC(=O)/C=C/CN(C)C returned FH mod inactive, NTMT1 inhibitor 1.12µM and NNMT counter 15.8µM.
Screening FC(F)(F)c1cccc(N2CCN(C(=S)Nc3cc(C(F)(F)F)ccn3)CC2)c1 returned NTMT1 inhibitor inconclusive, Sfp qHTS opt 5.1µM, Bsub HM489 growth 7.4µM, Sfp gel opt inconclusive, Sfp gel inactive, Sfp inh SAR2 inconclusive, hGST A1-1 inh inconclusive, HSD17B4 counter inactive and ALDH1A1 inh 19µM.
COc1ccc(Br)cc1C1Sc2ccccc2NC2=C1C(=O)c1ccccc12 (stereo not drawn) was read as FH mod inconclusive, OvCa metastasis inactive, NTMT1 inhibitor inactive and DRV1 agonist inactive.

Assay outcomes deposited in PubChem by National Center for Advancing Translational Sciences (NCATS).
